# Hit rate of the full screen: of about 69,000 compounds, about 8,600 (12%) showed an effect of 50% or more. The full list was thinned out, with strong results kept by preference.
# System: Plasmodium berghei
# Assay: Screen against P. berghei liver stage (PbLuc), transformed with Luciferase, at 10uM
# Format: functional, HepG2
# Details: tested at 10 uM
row,Compound,INHIBITION
1,COc1cc(C)c(S(=O)(=O)CC(=O)N(C)C2CC2)cc1OC,50.4%
2,O=C(NCCCN1CCOCC1)c1cc(-c2ccccc2)[nH]n1,-14.3%
3,Cc1ccccc1OCC(=O)N1CCCC(CNS(C)(=O)=O)C1 (stereo not given),-3.8%
4,c1ccc(CCN2CCn3cc(Cn4cccn4)nc3C2)cc1,24.9%
5,O=S1(=O)C[C@@H]2[C@H](C1)N(Cc1cc(Cl)cc(Cl)c1)CCN2CC1CC1,25.4%
6,CC(CNC(=O)CCc1ccccn1)c1ccsc1 (stereo not given),22.2%
7,O=C(NCCC1COc2ccccc2O1)c1ccc(-c2cn[nH]c2)nc1 (stereo not given),48.9%
8,CC(=O)N(Cc1c(F)cccc1F)C1CCCC1,58.3%
9,Cc1c(Br)cnn1CC(=O)Nc1ccon1,34.2%
10,CN(C(=O)c1cc(Cl)c[nH]1)C1CCN(c2ccccn2)CC1,50.4%
11,Cc1cccc(CN2C[C@@H]3OCCN(CC(=O)N(C)C)[C@@H]3C2)c1,39.4%
12,OC1(CN2CCCCC2)CCN(c2ccc(C(F)(F)F)cn2)C1 (stereo not given),59.4%
13,c1cc(C2CCN(c3cnccn3)CC2)ccn1,18.4%
14,CN(C(=O)CSc1ncc[nH]1)C1CC1,53.9%
15,CSc1ncc(C(=O)N2CCC(O)(CN3CCOCC3)C(C)(C)C2)cn1 (stereo not given),40.6%
16,CN(Cc1cnn(C)c1)C(=O)c1ccc(Cl)c(N2CCNC2=O)c1,18.4%
17,CC1CCN(c2ncc(C#N)c(N)n2)CC1,-10.3%
18,Cc1nc(NC2CC(C)(C)NC(C)(C)C2)c2c(n1)c(C)nn2C,-7.83%
19,O=C(NCCCn1nc2ccccn2c1=O)NCCC1CCC1,37.9%
20,Cc1cc(N2CCCN(C(=O)CSCC3CC3)CC2)ccn1,37.6%
21,Cc1nc(CN2CCCC(NCCOc3ccccc3C#N)C2)no1 (stereo not given),44.1%
22,Cc1ncccc1Oc1ncnc(N2CCCC(O)(CO)CC2)c1C (stereo not given),36.7%
23,CC(C)C(=O)N1CCC2(COCc3cnc(-c4cccnc4)nc32)C1 (stereo not given),17.7%

row,Compound,INHIBITION
1,Cc1nc(N2C[C@@H](CN3CCCN(C)CC3)[C@@H](CO)C2)c2sccc2n1,26.6%
2,CCC1c2ccccc2CCN1CCNS(C)(=O)=O (stereo not given),18%
3,Cc1cc2c(N3CCCC(OCc4cccnc4)C3)ncnc2s1 (stereo not given),85.2%
4,COc1c(Cl)cccc1NCc1csc(NC(C)=O)n1,89.4%
5,c1cnc(N2CCCC(Cc3nccs3)C2)nc1 (stereo not given),11.685%
6,COc1cccc(CC(=O)N2CCc3nc(C(N)=O)sc3CC2)c1,-16.9%
7,CC(=O)c1ccc(OCC(=O)NS(=O)(=O)c2cccnc2)cc1,35.9%
8,CCc1ccc(NS(=O)(=O)C=c2[nH]c(=O)n3cccc3c2=O)cc1,-101%
9,Cc1cccc(CN2CCc3onc(Cn4cccc4)c3C2)n1,31.5%
10,COc1cc(C(=O)NCc2ccc3c(c2)CCCN3C)cc(OC)c1Br,34.7%
11,Cc1cc(=O)n2c3c(cc(S(=O)(=O)NC4CC4)cc13)CCC2,49.45%
12,COc1ccc(CN2CCN(C(C)c3nc(C4CC4)no3)CC2)cc1 (stereo not given),40.3%
13,COc1ncc(NS(=O)(=O)c2cccc(C)c2)c(OC)n1,34.6%
14,Cc1nn(C)cc1NC(=O)CN1CCC(Oc2cnccn2)CC1,-2.09%
15,CCn1cc(CN2CCC(O)(Cn3nc(C)ccc3=O)CC2)cn1,6.32%
16,Cc1nc(CN2CCN(C(=O)c3sccc3C)CC2)cs1,-117%
17,Cc1nnc(CN(Cc2ccco2)Cc2cccc3c2OCO3)n1C,-16.4%
18,O=C(NCCC1CC1)NCc1cccc(-n2ccnc2)c1,21.6%
19,CN(Cc1cccnc1)Cc1cn2c(n1)CN(C1CCOCC1)CC2,4.57%
20,c1nc(N2CCCC2Cn2cncn2)c2sccc2n1 (stereo not given),10.65%
21,Cc1nn(-c2ccc(C(=O)O)cc2)c2c1C(C(F)(F)F)SCC(=O)N2 (stereo not given),-14.3%
22,COc1cccc(Cn2ncnc2CCC(C)N2CCN(C)CC2)c1 (stereo not given),72%
23,Cc1ccc2c(C(=O)N(C)C)cc(-c3cnn(CCO)c3)nc2c1C,31.15%

row,Compound,INHIBITION
1,CCS(=O)(=O)N1CCOC2(CCCN(c3ccccn3)C2)C1 (stereo not given),50.7%
2,O=C(c1ccccn1)N1Cc2ccccc2OC2(CCOCC2)C1,48.4%
3,NS(=O)(=O)CCNC(=O)C1(c2ccc(Br)cc2)CC1,-8.19%
4,N#Cc1ccc(CN(CCF)Cc2cccc(F)c2)cc1,37.9%
5,CCCN(CCC)C(=O)c1cnn(C)c1C,51.3%
6,CCn1nccc1CNc1[nH]cnc2nc(C)nc1-2,26.4%
7,COC(=O)c1ccc(-c2ccc(/C=C3\C(=O)NC(=N)N3C)o2)cc1,34.2%
8,Cc1csc(CCCNc2ccc(S(N)(=O)=O)cc2C#N)n1,66.5%
9,CC[C@H](C)[C@H](N)C(=O)N1CC(=O)c2sc(NC3CCCCC3)nc2C1,35.2%
10,CNS(=O)(=O)CC(=O)NCc1cc2c(s1)CCCCC2,28.9%
11,CS(=O)(=O)CCC(=O)N1C[C@H]2CC[C@@H](C1)N(Cc1ccccn1)C2=O,5.38%
12,CC(C)N1CCC(Nc2ccn(CCC#N)n2)C1=O (stereo not given),63.3%
13,COCc1cn(C2CCN(C(=O)Cc3ccsc3)CC2)nn1,34.8%
14,CN(Cc1nnc(C2CC2)n1C)S(=O)(=O)c1ccc(F)c(C#N)c1,-6.46%
15,Cc1c(NC(=O)c2cnc[nH]2)cccc1C(=O)NC(C)(C)C,34.5%
16,CCn1cc(CN2CCCN(C(=O)c3sccc3OC)CC2)cn1,-34%
17,Cc1ccc(S(=O)(=O)NC(=O)CCC2CCCO2)cc1 (stereo not given),-7.35%
18,NCC(=O)N1CCCC(O)(CN2CCN(c3ccccc3)CC2)CC1 (stereo not given),2.55%
19,O=C(C1CC1)N1CCc2c(ncnc2NCCc2nc3c(s2)CCC3)C1,52.2%
20,Cc1nc(C#N)c(N2CCC(c3nc(-c4ccccc4)no3)CC2)o1,57.6%
21,CC(C)(CO)CNC(=O)c1cc(-c2cc[nH]n2)n2ccccc12,41.2%
22,Cc1nn(C)c2c(NCCn3cccn3)ncnc12,-37.2%
23,CN1CCc2nc(C3CCCN(S(=O)(=O)c4ccccc4)C3)ncc2C1 (stereo not given),29.85%

row,Compound,INHIBITION
1,c1coc(CN2CCCC3(COCCN(Cc4c[nH]nn4)C3)C2)c1 (stereo not given),4.92%
2,Cc1ccc(N2CC[C@H]3C[C@H](C(=O)NCc4ccco4)O[C@H]3C2)nn1,14.5%
3,CC(C)CC(CO)NC(=O)NCc1csc(N(C)C)n1 (stereo not given),-5.1%
4,CC(CNS(N)(=O)=O)c1ccc(F)c(F)c1 (stereo not given),31.1%
5,CN1CCOC2(CCCN(C(=O)C3CCCCC3)C2)C1 (stereo not given),9.97%
6,COCC(=O)NC[C@]1(O)CN(Cc2ccc3c(c2)OCCO3)C[C@H]1O,66.8%
7,C[C@H]1CN(Cc2cccc(F)c2)C[C@@]12CCN(CC(=O)N(C)C)C2=O,19.8%
8,Cc1csc(N2CCCN(C(=O)CCN3CCCC3=O)CC2)n1,-21.8%
9,Cn1cc(CC2CCN(C(=O)NCCCc3ccc(O)cc3)C2)cn1 (stereo not given),49.2%
10,CCc1nc(NCCCn2cccn2)c2c(n1)c(C)nn2C,10.3%
11,CNc1cc(C2CN(Cc3cccnc3NC)CCO2)nc(C)n1 (stereo not given),1.62%
12,Cc1cc(O)c(OCC(=O)/N=c2\[nH]cc(C)s2)cn1,-48.2%
13,O=C(NCCc1cccs1)[C@H]1CO[C@H]2CCN(C3CCC3)C[C@H]2C1,62%
14,CN(C(=O)CCNC(=O)NC1CCCCC1)c1ccccc1,27.6%
15,CNc1cc2c(nn1)CCN(C(=O)c1ccccc1-n1cccn1)C2,36.8%
16,CCc1noc(C2CCCCN2C(=O)c2ccoc2C)n1 (stereo not given),22.1%
17,CC(=O)N1CCC(CCc2ccnc(Nc3ccccn3)c2)CC1,40.65%
18,COc1ccccc1OCC(=O)NS(=O)(=O)c1ccc(F)cc1F,63.3%
19,CCn1ccc(NC(=O)CCn2nc(C)c3ccccc32)n1,-21.3%
20,COc1cccc(SCCCn2cnc3c(N)ncnc32)c1,52.1%
21,c1ccc(OC[C@H]2CCC[C@]23CN(Cc2nccs2)CCO3)nc1,38.7%
22,NC(=O)c1cnn2c1NCC(CNCCc1cccs1)C2 (stereo not given),21.75%
23,COCCSCC(=O)NCc1ccc(N(C)C)nc1,43.5%

row,Compound,INHIBITION
1,O=S(=O)(c1c(F)cccc1F)N1CCC(Cn2cccn2)CC1,36.3%
2,c1ccc(CNC2CCc3ncnn3C2)nc1 (stereo not given),-0.847%
3,CCC(=O)NC(C)c1ccccc1C (stereo not given),10.06%
4,O=C(NCc1ccccn1)NC1CCCN(c2ncccn2)C1 (stereo not given),23%
5,Cn1cc(C(=O)N2CCOc3cc(F)ccc32)ccc1=O,16.1%
6,CC1CCN(CCCNS(=O)(=O)c2cc(F)cc(F)c2)CC1,51.4%
7,Cc1nc(CN2CCCN(CCOc3cccc(C#N)c3)CC2)no1,20.1%
8,CNc1cc(C(=O)N2CCOC(C(=O)NC3CCCC3)C2)ccn1 (stereo not given),-23.4%
9,Cc1ncsc1C(=O)NC1CCN(CCC(=O)Nc2ccccc2)CC1,-5.07%
10,Cc1ccc(C(=O)N2CCN(C)C3(CCC(=O)N(C)CC3)C2)c(F)c1 (stereo not given),15.8%
11,COc1ccc(CNc2cnn(C)c(=O)c2Cl)cc1,52.3%
12,CC(C)c1cc(C(=O)N2CCc3ccccc3C2C(=O)O)nn1C (stereo not given),-28%
13,COCCC(=O)N1CCC2(CN(Cc3ccc(OC)c(F)c3)C2)C1,-44.8%
14,CN(C)c1ncc(CN2CCC(c3nnsc3S(C)(=O)=O)CC2)cn1,51.2%
15,CSCC1CCN(C(=O)Cn2ncc(N3CCCCC3)cc2=O)CC1,40.7%
16,c1ccc(C2CCCN(c3cncc(-n4cccn4)n3)CC2)cc1 (stereo not given),90.2%
17,CNc1cc(CCNC(=O)CC(C)C)nc(-c2ccccn2)n1,-27.4%
18,CNc1nc(C2CCCN2C(C)=O)nc2c1CCN(CC1CC1)C2 (stereo not given),-2.42%
19,CCc1noc(C(C)N2CCN(CCOCC(F)(F)F)CC2)n1 (stereo not given),-5.545%
20,CC(C)c1nnc2n1CCN(CC(=O)N1CCc3ccccc3C1)C2,46.5%
21,CCNc1cc2c(nn1)CCN(C(=O)c1cccc3c1OCO3)C2,-4.16%
22,Cc1nc(NS(=O)(=O)c2cccc(F)c2C)no1,74.5%
23,COc1ccc(-c2cc(N)on2)cc1,-3.34%

# Reference: ChEMBL document CHEMBL4513216, “Probing the Open Global Health Chemical Diversity Library for Multistage-Active Starting Points for Next-Generation Antimalarials” (ACS Infect Dis, 2020)
